From PubChem BioAssay (NCATS)
Records with an inconclusive call do not appear. Active and inactive are the calls of the source. Calls follow the shape of the dose curve; as a rule, active = well fitted curve in the direction sought with a large enough effect; inconclusive = small, poorly fitted or top-dose-only effect, or another doubt; inactive = no such curve, though single readings can be large; an effect the other way counts as inactive or inconclusive.

What was measured:
[1] = MultiTox-Fluor Cytotoxicity Assay - LYMP1-001 - Dead Cells (AID 946)
How it was run: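 Cytotoxicity as increased dead-cell protease fluorescence (bis-AAF-R110, 485/520 nm), read 60 min after MultiTox-Fluor reagent. Human lymphoblastoid line exposed 16 h; Hill-fitted AC50, with DMSO as 0% and 15 uM tetraoctylammonium bromide as 100%.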

[2] = MultiTox-Fluor Cytotoxicity Assay - LYMP1-001 - Live Cells (AID 947)
[3] = Cell Viability - LYMP1-002 - Assay at 16 hr (AID 948)
How it was run: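 ATP luminescence (CellTiter-Glo) was measured after 16 hr compound exposure at 37 C of 2500 lymphoblastoid LYMP1-002 cells per well. Concentration-response curves were fitted with the Hill equation to give AC50.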

[4] = MultiTox-Fluor Cytotoxicity Assay - LYMP1-002 - Live Cells (AID 955);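 also: cells exposed to compound for 16 hours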
How it was run: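 In this qHTS viability format, lymphoblastoid cells (LYMP1-002, human) received compound for 16 hr at 37 C. Fluorogenic GF-AFC cleavage by viable cells was detected at 405/510 nm after 1 h at room temperature.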

[5] = MultiTox-Fluor Cytotoxicity Assay - LYMP1-003 - Live Cells (AID 962);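 also: cells exposed to compound for 16 hours at 37 °C; cytotoxic hits lower the live-cell protease signal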
How it was run: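 Human lymphoblastoid line LYMP1-003 in complete culture medium, treated 16 hr with titrated compounds. Viable cells quantified via cell-permeant GF-AFC substrate fluorescence; AC50 derived by Hill fitting.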

[6] = Cell Viability - LYMP1-003 - Assay at 24 hr (AID 963)
How it was run: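 The lymphoblastoid line was treated with titrated compounds for 24 hours, and viable cell number estimated from luciferase-based ATP luminescence.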

[7] = Cell Viability - LYMP1-003 - Assay at 40 hr (AID 964); also: series mostly up to about 92 µM; nearly all actives have a fitted effect of over 60% in size
How it was run: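 Acute toxicity is scored as a concentration-dependent loss of intracellular ATP in LYMP1-003 cells (2500/well, complete medium) after 40 hr at 37 C, measured by CellTiter-Glo luminescence; AC50 values derive from standard Hill modelling.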

[8] = Cell Viability - LYMP2-003 (AID 965);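 also: cells exposed to compounds for 24 h before reading; nearly all actives have a fitted effect of over 50% in size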
How it was run: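 CellTiter-Glo luminescence quantified ATP loss after 24 h compound treatment of LYMP2-003 lymphoblastoid cells at 37 C. Titration series were fitted with the standard Hill equation to give AC50.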

[9] = Cell Viability - LYMP2-005 (AID 967); also: series mostly up to about 92 µM
How it was run: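 LYMP2-005 human lymphoblastoid cells (2500/well) were treated with compounds for 24 h at 37 C. Intracellular ATP was then measured by CellTiter-Glo luminescence after 30 min at room temperature. AC50 values came from Hill-equation fits of qHTS concentration-response data.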

[10] = Cell Viability - LYMP2-009 (AID 968); also: series mostly up to about 92 µM; nearly all actives have a fitted effect of over 55% in size
[11] = Cell Viability - LYMP2-011 (AID 969); also: nearly all actives have a fitted effect of over 60% in size
How it was run: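 Cells seeded at 2500 per well rest 5 hr before compound addition, then incubate 24 hr at 37 C. CellTiter-Glo reagent is added for 30 min at room temperature before luminescence detection.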

[12] = Cell Viability - LYMP2-013 (AID 970); also: series mostly up to about 92 µM; nearly all actives have a fitted effect of over 55% in size
How it was run: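 In complete culture medium, human lymphoblastoid cells were dosed for 24 hr at 37 C, with tetraoctylammonium bromide (6.4pM to 92 uM) as positive control. Viability reflects luciferase-based ATP signal; AC50 derived from concentration-response curves.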

[13] = Cell Viability - LYMP2-015 (AID 971); also: nearly all actives have a fitted effect of over 55% in size
How it was run: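 AC50 values reflect Hill-model fits of ATP-based luminescence (CellTiter-Glo) from a human lymphoblastoid line, 2500 cells/well, treated 24 hr at 37 C.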

[14] = Cell Viability - LYMP2-017 (AID 972);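 also: series mostly up to about 92 µM; cells exposed to compound for 24 hours at 37 °C; nearly all actives have a fitted effect of over 55% in size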
How it was run: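 In this qHTS format, lymphoblastoid cells in complete medium receive test compound for a day at 37 C before ATP content is quantified by luciferase luminescence. Reported AC50 figures come from standard Hill-equation curve fitting.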

[15] = Cell Viability - LYMP2-019 (AID 973); also: nearly all actives have a fitted effect of over 55% in size
How it was run: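 AC50 values come from Hill-equation modelling of qHTS concentration-response curves, where viability is measured as luciferase-based ATP luminescence in the lymphoblastoid line after 24 hr compound exposure in complete culture medium.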

[16] = Cell Viability - LYMP2-021 (AID 974)
How it was run: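 In qHTS format, compounds are tested against 2500 lymphoblastoid cells per well for 24 h; viable cell number is inferred from ATP-driven luciferase light, and Hill-equation fitting yields AC50 values.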

[17] = MultiTox-Fluor Cytotoxicity Assay - LYMP1-003 - Dead Cells (AID 961); also: nearly all actives have a fitted effect of over 70% in size
How it was run: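 Dead-cell protease release, detected as bis-AAF-R110 fluorescence at 485/520 nm, was measured in LYMP1-003 cells after 16 h compound treatment at 37 C. AC50 values came from Hill-modeled qHTS curves normalized to DMSO (0%) and 15 uM tetraoctylammonium bromide (100%).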

[18] = Cell Viability - LYMP2-004 (AID 966); also: nearly all actives have a fitted effect of over 65% in size
How it was run: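 Viable-cell number estimated from ATP luminescence (CellTiter-Glo) in 2500 human lymphoblastoid cells/well after 24 hr at 37 C with compound. AC50 fitted to the standard Hill equation.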

[19] = Cell Viability - LYMP2-023 (AID 975)
How it was run: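 In this qHTS, ATP-based luciferase luminescence (CellTiter-Glo) is quantified in human lymphoblastoid cells after 24 hr compound treatment at 37 C; tetraoctylammonium bromide serves as positive control. Concentration-response curves are Hill-fitted to give AC50.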

[20] = MultiTox-Fluor Cytotoxicity Assay - LYMP1-002 - Dead Cells (AID 960); also: nearly all actives have a fitted effect of over 60% in size
How it was run: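 Concentration-dependent increases in membrane-leaked protease activity are quantified in LYMP1-002 cells after 16 hr treatment; values are normalized against DMSO and tetraoctylammonium bromide (15 uM) controls and AC50 derived by Hill modeling.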

Measured: Potency

O=C(O)CN(CC(=O)O)CC(=O)O
not listed: [17] | [18] | [19] | [20]
inactive: all other assays above

Cc1cc(C2(c3cc(C)c(O)cc3C)OS(=O)(=O)c3ccccc32)c(C)cc1O
not listed: [10] | [12] | [15] | [20]
inactive: all other assays above

C=C(C)C(=O)OCC(C)C
not listed: [2] | [4] | [9]
inactive: all other assays above

O=C(O)/C=C/C(=O)O
not listed: [2] | [20]
inactive: all other assays above

COc1ccccc1[N+](=O)[O-]
not listed: [2] | [8] | [10] | [18]
inactive: all other assays above

Nc1cccc(S(=O)(=O)O)c1
not listed: [2] | [7] | [9] | [17]
inactive: all other assays above

CC(=O)CC(C)C
not listed: [1]
inactive: all other assays above

NCCCCCCN
not listed: [2] | [9] | [18]
inactive: all other assays above

Cc1ccc(Cl)cc1N
not listed: [2] | [9] | [18]
inactive: all other assays above

O=C(O)c1c(Cl)cccc1Cl
not listed: [1]
inactive: all other assays above

CC(C)C=O
not listed: [2] | [8] | [18]
inactive: all other assays above

C=C(C)C(=O)OC
not listed: [2] | [7]
inactive: all other assays above

Cc1ccc(C)c([N+](=O)[O-])c1
not listed: [2] | [9] | [17]
inactive: all other assays above

CCCCC(C=O)CC (centres undefined)
not listed: [2] | [9] | [18]
inactive: all other assays above

C=CCOC(=O)CCCCCCCC
not listed: [2] | [6] | [8] | [9] | [13] | [18]
inactive: all other assays above

Nc1nc(CC(=O)O)cs1
not listed: [2] | [8] | [18]
inactive: all other assays above

COc1ccc(N=[N+]([O-])c2ccc(OC)cc2)cc1
not listed: [2] | [8] | [20]
inactive: all other assays above

NC(=O)/N=N/C(N)=O
not listed: [2] | [4] | [12] | [17]
inactive: all other assays above
